Measured values from PubChem BioAssay AID504848 (National Center for Advancing Translational Sciences (NCATS), 2011).
Screen size: about 2,300 compounds; about 1,400 (61%) were called active. Another 29% or so got no clear call; they are omitted. The call rests on the fitted dose curve; in most records, active means well fitted inhibition curve with a large enough effect; inconclusive means small, poorly fitted or top-dose-only effect, or effect the other way; inactive means no such curve, though single readings can be large or run the other way. The set was probably picked from earlier hits. The list shows a part of the results.
Potency means the concentration at half of the fitted maximal effect.

Assay: Confirmation screen for delayed death inhibitors of the malarial parasite plastid, 96 hour incubation; further: nearly all actives have a fitted effect of over 60% in size
Settings: P. falciparum luciferase growth in erythrocytes; series mostly up to 28.7 µM
Procedure, shortened: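 Two-generation (96 h, 37 C) exposure of P. falciparum carrying an integrated firefly luciferase reporter in erythrocytes, 0.1% parasitemia and 2% hematocrit final, Albumax-supplemented RPMI. Luminescence decrease measures growth inhibition.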
In the case of `O=C(C1CCC1)N1CCc2cc(S(=O)(=O)NCc3ccco3)ccc21`, the Potency is reported as “inactive”.
For `Cc1ccc(C)c(-c2cc(C(=O)NNC(=S)NCC(C)C)c3ccccc3n2)c1`, the Potency was 11.2 µM (active).
With `CC1CCN(CCCNS(=O)(=O)c2cc(Br)cc3c2N(C(=O)C2CC2)CC3)CC1` the Potency was 12.6 µM (active).
For `O=C(COC(=O)c1ccc(O)cc1O)Nc1ccc2ccccc2c1`, the Potency was “inactive”.
For `Cc1cc(=O)oc2c3c(cc(OCC(=O)Nc4cccnc4)c12)OC(C)(C)CC3`, the Potency was 1.26 µM (active).
For `COc1ccc2[nH]c3c(NCCN(C(C)C)C(C)C)ncnc3c2c1`, the Potency was 3.98 µM (active).
With `N#CC(C#N)=C1C=CC=CN1/C(=C\c1ccco1)C(=O)c1ccc(Cl)cc1` the Potency was 15.8 µM (active).
With `CC(Oc1ccc(F)cc1)C(=O)Nc1ccc2ccccc2c1` (stereo unspecified) the Potency was “inactive”.
In the case of `CCn1c2ccccc2c2cc(/C=N/n3cn[nH]c3=S)ccc21`, the Potency is reported as 6.31 µM (active).
With `COc1ccc(CN2C(=O)c3ccccc3C2C(=O)NC2CCC(C)CC2)c(OC)c1` (stereo unspecified) the Potency was 7.08 µM (active).
With `Cc1ccc(S(=O)(=O)N(Cc2ccccc2)c2ccccc2C(=O)Nc2ccccc2C(=O)NCc2ccco2)cc1` the Potency was 2.24 µM (active).
In the case of `O=S(=O)(c1ccc(OCc2ccc(Br)cc2)cc1)N1CCOCC1`, the Potency is reported as 8.91 µM (active).
In the case of `O=C(CCN1CCN(S(=O)(=O)c2cccc([N+](=O)[O-])c2)CC1)Nc1ccccc1F`, the Potency is reported as 10 µM (active).
In the case of `CCCc1[nH]nc2c1C(c1cc(OC)ccc1F)C(C#N)=C(N)O2` (stereo unspecified), the Potency is reported as 3.55 µM (active).
In the case of `CCN1CCC(Nc2ccnc3cc(Cl)ccc23)CC1`, the Potency is reported as 0.158 µM (active).
In the case of `CN(C(=O)c1cc([N+](=O)[O-])ccc1NCc1cccnc1)c1ccccc1`, the Potency is reported as 11.2 µM (active).
For `CN1CCN(c2ccccc2NC(=O)c2cccc(OCc3ccccc3)c2)CC1`, the Potency was 1.78 µM (active).
For `CN(Cc1c(C(=O)N/N=C/c2cccc(O)c2)nnn1-c1nonc1N)c1ccccc1`, the Potency was “inactive”.
With `COc1ccc(N2CCc3c(C)nc4c(OC)cc(OC)cc4c32)c(OC)c1` the Potency was 5.01 µM (active).
With `Cc1ccc(N2C(=O)N3[C@H](c4ccc(F)cc4)[C@@H]4C(=O)N(C5CCCCC5)C(=O)[C@@H]4[C@]3(Cc3ccccc3)C2=O)cc1` the Potency was 5.62 µM (active).
For `CCOC(=O)c1c(NC(=O)CSc2ccccc2C(=O)O)sc(C)c1C`, the Potency was “inactive”.
With `COc1ccc(NS(=O)(=O)c2cc(OCC(N)=O)c(C)cc2Cl)cc1` the Potency was 5.01 µM (active).
For `Cn1nnnc1Sc1ncnc2scc(-c3ccsc3)c12`, the Potency was 3.98 µM (active).
In the case of `CC(C)(C)c1nc(SCC(=O)Nc2nc3c(s2)CCCC3)c2ccccc2n1`, the Potency is reported as 2 µM (active).
With `COc1ccc(/C=C/C(=O)c2ccc([N+](=O)[O-])o2)cc1OC` the Potency was 11.2 µM (active).
For `COc1ccccc1C(=O)Nc1ccc2nc3n(c(=O)c2c1)CCCC3`, the Potency was 3.55 µM (active).
With `COc1ccc(C(=O)NC2CC2)cc1OC1CCN(Cc2ccccc2)CC1` the Potency was 14.1 µM (active).
For `Cc1oc(-c2ccccc2Cl)nc1CSCC(=O)N1CCCC1`, the Potency was 11.2 µM (active).
For `O=C(/C=C/c1ccncc1)c1ccc2c(c1)OCCO2`, the Potency was 12.6 µM (active).
With `CC(Oc1ccccc1F)C(=O)Nc1ccc2ccccc2c1` (stereo unspecified) the Potency was “inactive”.
With `O=C(NCCCN1CCCC1)c1ccc2c(c1)N(Cc1ccccc1F)C(=O)c1ccccc1S2=O` (stereo unspecified) the Potency was 11.2 µM (active).
In the case of `CC(C)NS(=O)(=O)c1ccc(NC(=S)NC(=O)c2ccc(-c3ccccc3)cc2)cc1`, the Potency is reported as 5.01 µM (active).
For `CC(=O)N1CCc2cc(S(=O)(=O)N3CC(C)CC(C)C3)ccc21` (stereo unspecified), the Potency was 8.91 µM (active).
With `Cc1c(NC(=O)c2ccc(Cl)c(S(=O)(=O)N3CCCCC3)c2)c(=O)n(-c2ccccc2)n1C` the Potency was 10 µM (active).
For `CC(C)(CNC(=O)/C=C/c1ccc(F)cc1)CNC(=O)/C=C/c1ccc(F)cc1`, the Potency was 8.91 µM (active).
In the case of `O=C1NC(=Nc2ccccc2)S/C1=C\c1ccccc1`, the Potency is reported as 11.2 µM (active).
For `O=C(O)c1nn(CCSc2ccccc2F)c(=O)c2ccccc12`, the Potency was “inactive”.
In the case of `COc1cccc(NC(=O)CN2C(=O)NC3(CCCc4ccccc43)C2=O)c1` (stereo unspecified), the Potency is reported as 3.98 µM (active).
With `CC1=CC(C)(C)N2C(=O)C3(NCCc4c3[nH]c3ccccc43)c3cc(C)cc1c32` (stereo unspecified) the Potency was 11.2 µM (active).
In the case of `COc1ccc(-c2csc(N3CCN(C(=O)c4ccco4)CC3)n2)cc1`, the Potency is reported as 12.6 µM (active).
For `O=C(CCNS(=O)(=O)c1cccc2nonc12)NCCc1ccc(Cl)cc1`, the Potency was 11.2 µM (active).
For `CCOC(=O)CSc1nc2sc3c(c2c(=O)n1C1CCCCC1)CCN(C)C3`, the Potency was 2 µM (active).
For `O=C1c2ccccc2C(=Nc2ccccc2)C1c1cccc(Br)c1` (stereo unspecified), the Potency was 3.98 µM (active).
With `COc1cccc(-c2ccc3ncnc(NCc4cccs4)c3c2)c1` the Potency was 5.01 µM (active).
With `Cc1ccc(OCCSCc2nnc(NC(=O)Nc3cccc(Cl)c3)s2)cc1` the Potency was 2 µM (active).
For `CCc1ccc(OCCNC(=O)c2ccco2)cc1`, the Potency was 12.6 µM (active).
In the case of `CC(C)n1nc(C(=O)Nc2cccc(S(=O)(=O)NCc3ccco3)c2)c2ccccc2c1=O`, the Potency is reported as 7.94 µM (active).
In the case of `Cc1oc(/C=N/NS(=O)(=O)c2ccccc2)cc1Br`, the Potency is reported as “inactive”.
For `Nc1nonc1-n1nnc(C(=O)N/N=C/c2ccc(Cl)cc2)c1-c1ccc2c(c1)OCO2`, the Potency was 0.0316 µM (active).
In the case of `Clc1cccc(Cl)c1C[n+]1ccc2ccccc2c1`, the Potency is reported as 1.26 µM (active).
For `O=C(O)c1cc2ccccc2c(N=Nc2cccnc2)c1O`, the Potency was 3.98 µM (active).
With `COc1cc(CN2CCN(S(=O)(=O)c3ccccc3)CC2)cc(OC)c1OC` the Potency was 2.24 µM (active).
For `Cc1cc(C)c2[nH]c(C(=O)N3CCC(n4nccc4NC(=O)C4CC4)CC3)c(C)c2c1`, the Potency was 7.94 µM (active).
With `CCN(CC)S(=O)(=O)c1cc(NC(=O)C(C)OC(=O)c2[nH]c(C)c(C(C)=O)c2C)ccc1C` (stereo unspecified) the Potency was 1.78 µM (active).
With `COc1ccc(/C=C2\N=C(SC)N(c3ccccc3OC)C2=O)cc1` the Potency was 12.6 µM (active).
With `COc1ccc(C2(c3ccc(OC)cc3)NC(=O)N(CC(=O)Nc3ccc(C(N)=O)cc3)C2=O)cc1` the Potency was 3.98 µM (active).
With `CCOC(=O)C(C)Sc1cc(CS(=O)(=O)c2ccccc2)nc(-c2ccccc2)n1` (stereo unspecified) the Potency was 12.6 µM (active).
For `CO[C@H](C(=O)[C@@H](O)[C@@H](C)O)C1Cc2cc3cc(O[C@H]4C[C@@H](O[C@H]5C[C@@H](O)[C@H](O)[C@@H](C)O5)[C@@H](O)[C@@H](C)O4)c(C)c(O)c3c(O)c2C(=O)[C@H]1O[C@H]1C[C@@H](O[C@H]2C[C@@H](O[C@H]3C[C@](C)(O)[C@H](O)[C@@H](C)O3)[C@H](O)[C@@H](C)O2)[C@H](O)[C@@H](C)O1` (stereo partly specified), the Potency was 0.562 µM (active).
With `CCCc1nnc(NC(=O)CCC(=O)N2CCN(Cc3ccc(Cl)cc3)CC2)s1` the Potency was 11.2 µM (active).
With `COc1cc2c(cc1OC)CN(CC(=O)Nc1ccc(S(=O)(=O)N3CCCC3)cc1)CC2` the Potency was 15.8 µM (active).
For `CCCCN(CCCNC(=O)C1CCN(C(=O)c2cc3sccc3n2C)CC1)Cc1ccccc1`, the Potency was 0.562 µM (active).
With `O=C(CCl)Nc1ccc2c(c1)OCO2` the Potency was 2.51 µM (active).
For `Cc1cc(Cl)cc(C)c1OCCn1ccnc1`, the Potency was 11.2 µM (active).
For `COCCNC(=O)c1cccc(OC2CCN(Cc3cccc(SC)c3)CC2)c1`, the Potency was 12.6 µM (active).
In the case of `COc1ccc(CNc2ncc(-c3ccc(Cl)cc3)n2C)c(OC)c1OC`, the Potency is reported as 12.6 µM (active).
For `CC(C)(C)OC(=O)[C@H](Cc1ccccc1)NC(=O)c1nc[nH]c1C(=O)N1CCN(C(=O)OC(C)(C)C)CC1`, the Potency was 12.6 µM (active).
For `CN(CCCN1CCOCC1)C(=O)c1ccc2nc(Cc3cccc(Cl)c3)oc2c1`, the Potency was 11.2 µM (active).
In the case of `CC(C)(C)C1C/C(=C/c2ccccn2)C(=O)/C(=C/c2ccccn2)C1` (stereo unspecified), the Potency is reported as 0.158 µM (active).
With `O=C(CSc1nnc(-c2ccco2)o1)N1c2ccccc2CCc2ccccc21` the Potency was 7.94 µM (active).
For `Cc1cc(C)cc(NC(=O)C2C3C=CC4(O3)C2C(=O)N(CCCN2CCCC2)C4C(=O)NC2CCCC(C)C2C)c1` (stereo unspecified), the Potency was 12.6 µM (active).
With `CC(=O)Nc1nc2ccccc2n1Cc1ccc(C)cc1` the Potency was 5.62 µM (active).
For `COc1ccc(C)cc1NC(=O)CSCc1ccccc1C`, the Potency was 12.6 µM (active).
With `COc1cc(-c2nnc(NC(=O)CCS(=O)(=O)c3ccccc3)o2)cc(OC)c1OC` the Potency was 12.6 µM (active).
With `COc1ccc(Nc2cccc(Cl)c2)c(C(=O)O)c1` the Potency was “inactive”.
In the case of `Cc1c(C)n2c(SCC(=O)Nc3ccc4c(c3)OCCO4)nnc2[nH]c1=O`, the Potency is reported as 1.58 µM (active).
In the case of `Cn1nccc1C(=O)N1CCc2c([nH]c3ccccc23)C1c1ccc(F)cc1` (stereo unspecified), the Potency is reported as 6.31 µM (active).
In the case of `CC(C)(C)Nc1nc(Cl)nc(NC2CCCCC2)n1`, the Potency is reported as 12.6 µM (active).
In the case of `Cc1cc(OCC(=O)N2CCCC2)cc(C)c1Cl`, the Potency is reported as “inactive”.
For `CC(C)N1CCc2c(sc(NC(=S)NC(=O)c3ccccc3)c2C#N)C1`, the Potency was 2 µM (active).
For `C=CCN1C(=O)[C@@H]2Cc3c([nH]c4ccccc34)C(c3ccc(O)cc3)N2C1=S` (stereo partly specified), the Potency was 12.6 µM (active).
With `CN(c1ccccc1)S(=O)(=O)c1nnc(NC(=O)COc2ccccc2F)s1` the Potency was 12.6 µM (active).
For `COCCn1c(=NC(=O)/C=C/c2ccccc2)sc2cc(NC(C)=O)ccc21`, the Potency was 7.94 µM (active).
In the case of `Cc1cccc(CS(=O)(=O)c2ncc(Cl)c(C(=O)Nc3c(C)cccc3C)n2)c1`, the Potency is reported as “inactive”.
In the case of `O=C(c1cccc(Cl)c1)c1nn(-c2ccccc2)c(=O)cc1C(F)(F)F`, the Potency is reported as 6.31 µM (active).
For `Cc1oc(=O)c(NC(=O)c2ccc(Cl)cc2)cc1C(=O)c1ccccc1`, the Potency was “inactive”.
With `O=C(Nc1ccccc1C(F)(F)F)N1CCN(c2ccc3nnc(-c4ccc(F)cc4)n3n2)CC1` the Potency was 3.98 µM (active).
With `CC(=O)N1CCN(S(=O)(=O)c2cccc(C(=O)NCCC3=CCCCC3)c2)CC1` the Potency was 12.6 µM (active).
For `CC(C)C(=O)N1CCN(c2ccc(NC(=O)c3ccc([N+](=O)[O-])o3)cc2)CC1`, the Potency was 4.47 µM (active).
With `COc1ccc(C(=O)Nc2c(N)nc(SCC(=O)Nc3ccc(NC(C)=O)cc3)[nH]c2=O)cc1OC` the Potency was 12.6 µM (active).
For `Cc1nn(C(C)C(=O)NCCCc2ccccc2)c(=O)c2nn(-c3ccccc3)c(C)c12` (stereo unspecified), the Potency was 12.6 µM (active).
For `CN(CC(=O)Nc1ccc(F)c(Cl)c1)S(=O)(=O)c1ccc2c(c1)n(C)c(=O)c(=O)n2C`, the Potency was 10 µM (active).
